Data published in PubChem BioAssay (EPA / NIEHS).
Active and inactive are the calls of the source. The calls were made as follows: active = hit-call score of the fitted dose curve at least 0.9, where 1 is the maximum; inactive = score below 0.9.

Tests used:
[1] = APR_HepG2_NuclearSize_72hr: Apredica 72-hour HepG2 Assay for Nuclear Size (AID 2282925); details: high-content imaging, actives raise or lower the signal
In short: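 HepG2; cpd 0.39–200 uM, 10 conc, duplicate; 72 h; DMSO 0.5% v/v; fix 3.7% formaldehyde 30 min RT; Triton permeabilization; Hoechst 2 ug/mL; HCS imaging 20x; nuclear diameter; gain/loss fit vs DMSO.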

[2] = ATG_CRE_CIS: Attagene CIS-FACTORIAL HepG2 Assay for human cAMP Responsive Element (CRE) binding protein 3 (AID 2282926); details: HepG2 CRE cis-reporter, Attagene multiplexed mRNA; actives raise or lower the signal
In short: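 HepG2 cells transiently transfected with a multiplexed reporter library (CRE-driven unit among them) were dosed for 24 h. Reporter mRNA was quantified by RT-PCR, fluorescent labelling, HpaI digestion and capillary electrophoresis, with bidirectional fitting against DMSO baseline.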

[3] = target: CCAAT/enhancer-binding protein beta (Homo sapiens) (UniProt P17676); assay: ATG_C_EBP_CIS: Attagene CIS-FACTORIAL HepG2 Assay for human CCAAT/Enhancer Binding Protein (C/EBP) beta (AID 2282927); details: HepG2 Attagene cis-factorial transcription factor reporter; actives raise or lower the signal
Sequence of CCAAT/enhancer-binding protein beta (Homo sapiens) (P17676 whole entry, looked up): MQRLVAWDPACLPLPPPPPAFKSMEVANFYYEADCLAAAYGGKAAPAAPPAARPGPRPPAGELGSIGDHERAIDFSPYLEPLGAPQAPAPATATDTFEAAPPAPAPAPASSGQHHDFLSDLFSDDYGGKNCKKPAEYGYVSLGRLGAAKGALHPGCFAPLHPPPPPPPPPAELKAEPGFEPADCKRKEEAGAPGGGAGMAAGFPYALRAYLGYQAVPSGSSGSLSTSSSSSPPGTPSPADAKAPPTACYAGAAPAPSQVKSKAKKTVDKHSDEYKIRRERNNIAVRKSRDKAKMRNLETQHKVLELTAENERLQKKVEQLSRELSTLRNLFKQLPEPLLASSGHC
In short: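 Changes in reporter mRNA, rather than exogenous chimeric receptor activity, reflect native C/EBP signalling in transfected HepG2 cells dosed for 24 h; transcripts are detected by RT-PCR and capillary electrophoresis.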

[4] = ATG_CMV_CIS: Attagene CIS-FACTORIAL HepG2 Assay for human CMV (Internal Marker) (AID 2282928); details: HepG2 CMV promoter reporter, transcription factor profiling; actives raise or lower the signal;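 also: endpoint acts as a background internal control marker rather than a target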
In short: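 After transient transfection of HepG2 with reporter transcription units driven by cis-regulatory promoters, cells receive test chemical for 24 h. Labeled reporter amplicons, digested with HpaI, are sized and quantified by capillary electrophoresis against DMSO.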

[5] = ATG_DR4_LXR_CIS: Attagene CIS-FACTORIAL HepG2 Assay for human Liver X Receptor (LXR), DR4 submotif (AID 2282929); details: HepG2 Attagene DR4 cis-reporter, mRNA transcription; actives raise or lower the signal
In short: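 HepG2 cells transiently transfected with cis-promoter-driven multiplexed reporter units (DR4 element) were dosed for 24 h. Reporter mRNA was quantified by RT-PCR, fluorescent primer extension, HpaI digestion and capillary electrophoresis; bidirectional fitting versus DMSO baseline.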

[6] = ATG_AP_2_CIS: Attagene CIS-FACTORIAL HepG2 Assay for human Activator Protein 2 (AP-2) (AID 2282932); details: HepG2 AP-2 cis-reporter, Attagene transcription factor profiling; actives raise or lower the signal
In short: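 HepG2, transient MRTU transfection, cis-regulated reporters; 24 h compound exposure; RNA isolated, RT-PCR, 6-FAM labelling, HpaI digest, CE fluorescence. DMSO = negative control/baseline, bidirectional fit.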

[7] = target: Retinoic acid receptor alpha (Homo sapiens) (UniProt P10276); assay: ATG_DR5_RAR_CIS: Attagene CIS-FACTORIAL HepG2 Assay for human Retinoic Acid Receptor Alpha (RARE), DR5 submotif (AID 2282934); details: HepG2 Attagene cis-factorial RARE DR5 reporter, mRNA; actives raise or lower the signal;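 as to AC50: reporter responds to endogenous RAR alpha beta and gamma in HepG2 not RARA alone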
Sequence of Retinoic acid receptor alpha (Homo sapiens) (P10276 whole entry, looked up): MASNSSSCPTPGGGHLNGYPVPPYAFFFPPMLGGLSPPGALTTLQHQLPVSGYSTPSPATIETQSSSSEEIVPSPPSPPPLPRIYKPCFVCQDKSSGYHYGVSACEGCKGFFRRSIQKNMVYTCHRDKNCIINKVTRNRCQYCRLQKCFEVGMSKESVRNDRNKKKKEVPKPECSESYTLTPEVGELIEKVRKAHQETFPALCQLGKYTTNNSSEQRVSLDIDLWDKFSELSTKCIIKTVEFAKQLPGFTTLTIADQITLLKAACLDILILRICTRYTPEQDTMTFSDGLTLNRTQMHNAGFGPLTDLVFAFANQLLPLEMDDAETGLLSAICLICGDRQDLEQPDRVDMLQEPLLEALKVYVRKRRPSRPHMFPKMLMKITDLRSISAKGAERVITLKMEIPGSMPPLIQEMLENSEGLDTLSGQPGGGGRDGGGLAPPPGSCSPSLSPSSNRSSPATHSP
In short: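 HepG2, transient cis-reporter transfection, 24 h exposure. mRNA readout: RT-PCR, FAM label, HpaI cut, capillary electrophoresis. DMSO baseline, gain/loss fitting.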

[8] = target: Transcription factor E2F1 (Homo sapiens) (UniProt Q01094); assay: ATG_E2F_CIS: Attagene CIS-FACTORIAL HepG2 Assay for human E2F Transcription Factor 1 (AID 2282935); details: HepG2 Attagene cis-reporter, E2F reporter RNA transcripts; actives raise or lower the signal
Sequence of Transcription factor E2F1 (Homo sapiens) (Q01094 whole entry, looked up): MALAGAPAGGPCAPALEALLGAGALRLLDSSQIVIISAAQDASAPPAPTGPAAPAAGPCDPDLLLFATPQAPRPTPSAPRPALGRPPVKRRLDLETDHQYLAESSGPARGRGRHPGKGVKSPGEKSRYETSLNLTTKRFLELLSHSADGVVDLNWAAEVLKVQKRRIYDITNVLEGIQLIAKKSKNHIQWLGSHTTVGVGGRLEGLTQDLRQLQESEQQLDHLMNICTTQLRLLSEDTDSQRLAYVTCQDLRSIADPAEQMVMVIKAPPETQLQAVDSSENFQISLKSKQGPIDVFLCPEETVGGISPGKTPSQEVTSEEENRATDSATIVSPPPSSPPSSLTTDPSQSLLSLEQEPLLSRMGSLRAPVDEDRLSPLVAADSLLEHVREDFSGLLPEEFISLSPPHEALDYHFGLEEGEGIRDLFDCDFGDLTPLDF
In short: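 Cis-element reporter mRNA induction in transiently transfected HepG2, 24 h exposure. Activity fitted in both directions relative to DMSO negative control.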

[9] = ATG_E_Box_CIS: Attagene CIS-FACTORIAL HepG2 Assay for human Enhancer Box (E-box) (AID 2282936); details: HepG2 E-box cis-reporter transcription, actives raise or lower the signal
In short: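 Cells: HepG2 (human liver), transient MRTU transfection. Exposure 24 h. RNA → oligo(dT) RT → PCR → 6-FAM label → HpaI → CE. Activity fitted both directions relative to DMSO.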

[10] = ATG_M_61_CIS: Attagene CIS-FACTORIAL HepG2 Assay for M61 Transcription Factor (Internal Marker) (AID 2282937); details: HepG2 Attagene CIS-FACTORIAL M61 internal marker reporter; actives raise or lower the signal
In short: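 HepG2 cells transiently transfected with cis-element-driven multiple reporter transcription units, dosed for 24 h. Reporter mRNA measured by RT-PCR, 6-FAM primer-extension labelling, HpaI digestion and capillary electrophoresis; bidirectional fit versus DMSO baseline.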

[11] = ATG_EGR_CIS: Attagene CIS-FACTORIAL HepG2 Assay for human Early Growth Response 1 (EGR1) (AID 2282938); details: HepG2 Attagene CIS-FACTORIAL EGR reporter mRNA; actives raise or lower the signal
In short: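 HepG2 cells transiently transfected with cis-promoter-driven multiplexed reporter transcription units; reporter mRNA measured 24 h after compound dosing by RT-PCR, 6-FAM primer extension, HpaI digestion and capillary electrophoresis. Bidirectional fit versus DMSO baseline.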

[12] = ATG_M_19_CIS: Attagene CIS-FACTORIAL HepG2 Assay for M19 Transcription Factor (Internal Marker) (AID 2282939); details: HepG2 Attagene CIS-FACTORIAL M19 internal marker reporter; actives raise or lower the signal
In short: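 Internal marker readout, fitted in both directions against DMSO, from HepG2 cells carrying transfected cis-element reporter constructs; RT-PCR and capillary electrophoresis of reporter mRNA after 24 h exposure.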

[13] = ATG_ERE_CIS: Attagene CIS-FACTORIAL HepG2 Assay for Estrogen Response Element (ERE) (AID 2282940); details: HepG2 ERE cis-reporter, Attagene RNA transcript; actives raise or lower the signal
In short: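 After 24 h compound treatment, RNA from transfected HepG2 cells was reverse-transcribed, reporter cDNA PCR-amplified, FAM-labelled, HpaI-cut and resolved by capillary electrophoresis. ERE-driven cis reporter transcripts reflect endogenous factors; gain or loss scored against DMSO.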

[14] = ATG_Ets_CIS: Attagene CIS-FACTORIAL HepG2 Assay for human Erythroblast Transformation Specific (ETS) (AID 2282941); details: HepG2 ETS cis-reporter transcription, actives raise or lower the signal
In short: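 Human HepG2 hepatoma cells were transiently transfected with promoter-driven reporter constructs and treated for 24 hours. Reporter transcripts were quantified by RT-PCR with fluorescent primer extension; bidirectional curve fitting used DMSO as reference.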

[15] = target: Hepatocyte nuclear factor 3-beta (Homo sapiens) (UniProt Q9Y261); assay: ATG_FoxA2_CIS: Attagene CIS-FACTORIAL HepG2 Assay for human Forkhead box A2 (FOXA2) (AID 2282942); details: HepG2 cis-reporter transcription factor activity, 24 h; actives raise or lower the signal
Sequence of Hepatocyte nuclear factor 3-beta (Homo sapiens) (Q9Y261 whole entry, looked up): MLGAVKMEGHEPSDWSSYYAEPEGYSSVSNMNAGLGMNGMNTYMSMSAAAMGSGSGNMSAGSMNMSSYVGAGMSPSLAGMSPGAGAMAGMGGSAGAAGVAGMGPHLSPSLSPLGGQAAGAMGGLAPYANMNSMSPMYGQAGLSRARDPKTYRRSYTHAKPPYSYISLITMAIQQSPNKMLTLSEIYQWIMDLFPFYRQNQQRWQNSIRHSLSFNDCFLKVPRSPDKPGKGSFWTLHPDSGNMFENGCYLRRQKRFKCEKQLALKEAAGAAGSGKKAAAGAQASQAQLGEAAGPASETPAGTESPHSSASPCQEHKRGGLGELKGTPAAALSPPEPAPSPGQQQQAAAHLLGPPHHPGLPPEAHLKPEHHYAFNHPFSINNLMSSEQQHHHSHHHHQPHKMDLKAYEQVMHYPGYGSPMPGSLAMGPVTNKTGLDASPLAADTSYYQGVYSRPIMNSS
In short: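 HepG2 cells transiently transfected with multiple cis-regulated reporter transcription units, dosed for 24 h. Reporter mRNA measured by RT-PCR, 6-FAM labelling, HpaI digestion and capillary electrophoresis; bidirectional fitting against DMSO baseline.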

[16] = ATG_FoxO_CIS: Attagene CIS-FACTORIAL HepG2 Assay for human Forkhead box O (FoxO) (AID 2282943); details: HepG2 Attagene cis-reporter, FoxO element, mRNA; actives raise or lower the signal
In short: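 Human hepatoma HepG2 cells carry transiently introduced reporter transcription units controlled by cis promoter elements. Chemical treatment lasted 24 h, and mRNA signal was compared with DMSO.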

[17] = ATG_GATA_CIS: Attagene CIS-FACTORIAL HepG2 Assay for human GATA Binding Protein (AID 2282944); details: HepG2 GATA cis-element reporter, Attagene multiplex mRNA; actives raise or lower the signal
In short: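 Reporter transcripts from a GATA cis-regulated unit, among multiplexed reporters in transfected HepG2 cells, were measured by RT-PCR with capillary electrophoresis after 24 h dosing. Induction or loss scored relative to DMSO.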

[18] = ATG_AP_1_CIS: Attagene CIS-FACTORIAL HepG2 Assay for human Activator Protein 1 (AP-1) (AID 2282931); details: HepG2 Attagene cis-factorial AP-1 reporter mRNA; actives raise or lower the signal
In short: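 HepG2 cells transiently transfected with cis-element-driven multiplex reporter units; 24 h compound exposure. Reporter mRNA quantified by RT-PCR, FAM-labelled fragments resolved by capillary electrophoresis; bidirectional fit versus DMSO baseline.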

[19] = ATG_BRE_CIS: Attagene CIS-FACTORIAL HepG2 Assay for human Bone Morphogenetic Protein (BMP) Response Element (BRE) (AID 2282933); details: HepG2 BMP response element reporter, Attagene transcription factor profiling; actives raise or lower the signal
In short: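 Endogenous transcription factor activity read in transiently transfected HepG2 cells after 24 h chemical exposure. Bidirectional curve fitting against DMSO; readout is reporter transcript level by RT-PCR with capillary electrophoresis of labelled products.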

Measured: AC50

NCCO
not listed: [18] | [19]
inactive: all other assays above

Cc1cccc(Nc2cc(Cl)nc(SCC(=O)O)n2)c1C
not listed: [6]
inactive: all other assays above

CCCCC(CC)COC(=O)CC(C(=O)OCC(CC)CCCC)S(=O)(=O)O (stereo not given)
not listed: [6] | [18]
inactive: all other assays above

C=CCOC(=O)c1ccccc1C(=O)OCC=C
active: [3] 26.4 µM | [4] 26.2 µM | [5] 26.2 µM
not listed: [18]
inactive: all other assays above

C1CCC(SSC2CCCCC2)CC1
active: [4] 65.6 µM | [18] 125 µM | [13] 56.7 µM
not listed: [6]
inactive: all other assays above

CCc1c(C(=O)NN2CCCCC2)nn(-c2ccc(Cl)cc2Cl)c1-c1ccc(Br)cc1
active: [4] 6.36 µM | [5] 1.91 µM | [7] 2.16 µM | [11] 3.12 µM | [13] 6.06 µM
not listed: [18] | [19]
inactive: all other assays above

CCCCCCCCCCC
not listed: [6]
inactive: all other assays above

CCOC(=O)C(C)(C)Oc1ccc(Cl)cc1
not listed: [6] | [7] | [18] | [19]
inactive: all other assays above

Cc1cccc(C)c1O
not listed: [6]
inactive: all other assays above

O=C(OCCCCCOC(=O)c1ccccc1)c1ccccc1
not listed: [18]
inactive: all other assays above

COc1ccc2c(c1)c(CC(=O)O)c(C)n2C(=O)c1ccc(Cl)cc1
not listed: [18] | [19]
inactive: all other assays above

CN[C@H]1CC[C@@H](c2ccc(Cl)c(Cl)c2)c2ccc(S(N)(=O)=O)cc21
not listed: [7] | [18]
inactive: all other assays above

COC(=O)c1ccc(O)cc1
active: [13] 67.4 µM
not listed: [18]
inactive: all other assays above

FC(F)(F)C(F)(F)C(F)(F)C(F)(F)C(F)(F)C(F)(F)CCI
not listed: [18] | [19]
inactive: all other assays above

CC(=O)C(C)=CC1C(C)=CCCC1(C)C (stereo not given)
active: [13] 33.4 µM
not listed: [6] | [19]
inactive: all other assays above
